Measurements as given in PubChem BioAssay (NCATS).
Values joined by “and” are separate entries in the source; they are usually repeats but may differ in a detail not shown here. Identical values can stand only once. Results filed as inconclusive are left out. Active and inactive are the calls of the source. Calls come from the whole dose curve; as a rule, active = well fitted inhibition curve with a large enough effect; inconclusive = small, poorly fitted or top-dose-only effect; inactive = flat fitted curve, though single readings scatter.

Tests used:
[1] = qHTS profiling for inhibitors of Plasmodium falciparum proliferation (AID 504749); note: nearly all actives have a fitted effect of over 60% in size;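 for activity, negative = inhibition: 0% = DMSO vehicle and full inhibition = artemisinin control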; conditions: P. falciparum in erythrocytes, SYBR Green DNA, 72 h
Method in brief: (§1)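 Parasite proliferation within erythrocytes, 72 h exposure. Endpoint: SYBR Green I fluorescence after overnight lysis at room temperature. Controls: 0.29 uM artemisinin, DMSO.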

[2] = system: 3D7; assay: as above; conditions: P. falciparum in erythrocytes, SYBR Green DNA, 72 h; series mostly up to 28.7 µM
Method in brief: as §1

[3] = system: 7G8; assay: as above; conditions: P. falciparum in erythrocytes, SYBR Green DNA, 72 h; series mostly up to 28.7 µM
Method in brief: as §1

[4] = system: AA1029; assay: as above; conditions: P. falciparum in erythrocytes, SYBR Green DNA, 72 h; series mostly up to 28.7 µM
Method in brief: as §1

[5] = system: AS120; assay: as above; conditions: P. falciparum in erythrocytes, SYBR Green DNA, 72 h; series mostly up to 28.7 µM
Method in brief: as §1

[6] = system: ATS189; assay: as above; conditions: P. falciparum in erythrocytes, SYBR Green DNA, 72 h; series mostly up to 28.7 µM
Method in brief: as §1

[7] = system: ATS95; assay: as above; conditions: P. falciparum in erythrocytes, SYBR Green DNA, 72 h; series mostly up to 28.7 µM
Method in brief: as §1

[8] = system: C2A; assay: as above; conditions: P. falciparum in erythrocytes, SYBR Green DNA, 72 h; series mostly up to 28.7 µM
Method in brief: as §1

[9] = system: CP185; assay: as above; conditions: P. falciparum in erythrocytes, SYBR Green DNA, 72 h; series mostly up to 28.7 µM
Method in brief: as §1

[10] = system: CP191; assay: as above; conditions: P. falciparum in erythrocytes, SYBR Green DNA, 72 h; series mostly up to 28.7 µM
Method in brief: as §1

[11] = system: CP192; assay: as above; conditions: P. falciparum in erythrocytes, SYBR Green DNA, 72 h; series mostly up to 28.7 µM
Method in brief: as §1

[12] = system: CP194; assay: as above; conditions: P. falciparum in erythrocytes, SYBR Green DNA, 72 h; series mostly up to 28.7 µM
Method in brief: as §1

[13] = system: CP201; assay: as above; conditions: P. falciparum in erythrocytes, SYBR Green DNA, 72 h; series mostly up to 28.7 µM
Method in brief: as §1

[14] = system: CP211; assay: as above; conditions: P. falciparum in erythrocytes, SYBR Green DNA, 72 h; series mostly up to 28.7 µM
Method in brief: as §1

[15] = system: CP215; assay: as above; conditions: P. falciparum in erythrocytes, SYBR Green DNA, 72 h; series mostly up to 28.7 µM
Method in brief: as §1

[16] = system: CP217; assay: as above; conditions: P. falciparum in erythrocytes, SYBR Green DNA, 72 h; series mostly up to 28.7 µM
Method in brief: as §1

[17] = system: CP237; assay: as above; conditions: P. falciparum in erythrocytes, SYBR Green DNA, 72 h; series mostly up to 28.7 µM
Method in brief: as §1

[18] = system: CP238; assay: as above; conditions: P. falciparum in erythrocytes, SYBR Green DNA, 72 h; series mostly up to 28.7 µM
Method in brief: as §1

[19] = system: CP203; assay: as above; conditions: P. falciparum in erythrocytes, SYBR Green DNA, 72 h; series mostly up to 28.7 µM
Method in brief: as §1

[20] = at 28.7 µM (top of the series), parasite line A
[21] = at 28.7 µM (top of the series), parasite line B
Potency is the fitted concentration of half-maximal effect.

Cc1ccccc1CNc1ncnc2c1ncn2C1OC(CO)C(O)C1O (configuration not stated)
inactive: activity, negative = inhibition [1, 20] 17.8% | activity, negative = inhibition [1, 21] -2% | Potency [2] | Potency [3] | Potency [4] | Potency [5] | Potency [6] | Potency [7] | Potency [8] | Potency [9] | Potency [10] | Potency [11] | Potency [12] | Potency [13] | Potency [14] | Potency [15] | Potency [16] | Potency [17] | Potency [18]

CC(C(=O)O)c1ccc2c(c1)[nH]c1ccc(Cl)cc12 (configuration not stated)
inactive: activity, negative = inhibition [1, 20] 3.75% | activity, negative = inhibition [1, 21] 2.58% | Potency [2] | Potency [3] | Potency [4] | Potency [5] | Potency [6] | Potency [7] | Potency [8] | Potency [9] | Potency [10] | Potency [11] | Potency [12] | Potency [13] | Potency [19] | Potency [14] | Potency [15] | Potency [16] | Potency [17] | Potency [18]

O=C(/C=C/c1ccccc1)NCCO
inactive: activity, negative = inhibition [1, 20] 4.35% | activity, negative = inhibition [1, 21] -2.74% | Potency [2] | Potency [3] | Potency [4] | Potency [5] | Potency [6] | Potency [7] | Potency [8] | Potency [9] | Potency [10] | Potency [11] | Potency [12] | Potency [13] | Potency [14] | Potency [15] | Potency [16] | Potency [17] | Potency [18]

C=CC(N)CCC(=O)O (configuration not stated)
inactive: activity, negative = inhibition [1, 20] 0.626% | activity, negative = inhibition [1, 21] 10.5% | Potency [2] | Potency [3] | Potency [4] | Potency [5] | Potency [6] | Potency [7] | Potency [8] | Potency [9] | Potency [10] | Potency [11] | Potency [12] | Potency [13] | Potency [14] | Potency [15] | Potency [16] | Potency [17] | Potency [18]

O=C(O)Cc1ccc(-c2ccccc2)cc1
inactive: activity, negative = inhibition ([1]; at 12.8 µM (top of the series), parasite line A) 2.72% | activity, negative = inhibition ([1]; at 12.8 µM (top of the series), parasite line B) -2.57% | Potency [2] | Potency [3] | Potency [4] | Potency [5] | Potency [6] | Potency [7] | Potency [8] | Potency [9] | Potency [10] | Potency [11] | Potency [12] | Potency [13] | Potency [14] | Potency [15] | Potency [16] | Potency [17] | Potency [18]

C=C(Nc1ccc(OCC)cc1)Nc1ccc(OCC)cc1
inactive: activity, negative = inhibition [1, 20] 1.26% and 13.3% | activity, negative = inhibition [1, 21] -29.4% and 7.39% | Potency [2] | Potency [3] | Potency [4] | Potency [5] | Potency [6] | Potency [7] | Potency [8] | Potency [9] | Potency [10] | Potency [11] | Potency [12] | Potency [13] | Potency [19] | Potency [14] | Potency [15] | Potency [16] | Potency [17] | Potency [18]

[O-][n+]1ccccc1SSc1cccc[n+]1[O-]
active: Potency ([1]; parasite line A) 891 nM | Potency ([1]; parasite line B) 891 nM | Potency [2] 891 nM | Potency [3] 891 nM | Potency [4] 891 nM | Potency [5] 891 nM | Potency [6] 1120 nM | Potency [7] 891 nM | Potency [8] 891 nM | Potency [9] 1120 nM | Potency [10] 1260 nM | Potency [11] 1350 nM | Potency [12] 1070 nM | Potency [13] 1900 nM | Potency [14] 1070 nM | Potency [15] 1350 nM | Potency [16] 1260 nM | Potency [17] 891 nM | Potency [18] 1120 nM

Cc1[nH]cnc1CN1CCc2c(c3ccccc3n2C)C1=O
inactive: activity, negative = inhibition [1, 20] 12% | activity, negative = inhibition [1, 21] 7.41% | Potency [2] | Potency [3] | Potency [4] | Potency [5] | Potency [6] | Potency [7] | Potency [8] | Potency [9] | Potency [10] | Potency [11] | Potency [12] | Potency [13] | Potency [14] | Potency [15] | Potency [16] | Potency [17] | Potency [18]

c1ccc2sc(SSc3nc4ccccc4s3)nc2c1
inactive: activity, negative = inhibition [1, 20] 6.98% | activity, negative = inhibition [1, 21] -5.71% | Potency [2] | Potency [3] | Potency [4] | Potency [5] | Potency [6] | Potency [7] | Potency [8] | Potency [9] | Potency [10] | Potency [11] | Potency [12] | Potency [13] | Potency [14] | Potency [15] | Potency [16] | Potency [17] | Potency [18]

CCOC(=O)c1ccccc1O
inactive: activity, negative = inhibition [1, 20] 4.06% | activity, negative = inhibition [1, 21] 15.6% | Potency [2] | Potency [3] | Potency [4] | Potency [5] | Potency [6] | Potency [7] | Potency [8] | Potency [9] | Potency [10] | Potency [11] | Potency [12] | Potency [13] | Potency [14] | Potency [15] | Potency [16] | Potency [17] | Potency [18]

CCC1C(=O)OCC1Cc1cncn1C (configuration not stated)
inactive: activity, negative = inhibition [1, 20] -3.99% | activity, negative = inhibition [1, 21] -7.08% | Potency [2] | Potency [3] | Potency [4] | Potency [5] | Potency [6] | Potency [7] | Potency [8] | Potency [9] | Potency [10] | Potency [11] | Potency [12] | Potency [13] | Potency [19] | Potency [14] | Potency [15] | Potency [16] | Potency [17] | Potency [18]
